Bioassay records: PubChem, several laboratories
Hits are enriched below; roughly 11% of the tested compounds scored in any of these assays.
INS promoter inh – TRM-6 insulin promoter activity inhibition | TRM-6 cells (human fetal islet line), insulin promoter-eGFP reporter, imaging; reporter expression induced with tamoxifen | inhibition, % at 2 µM | hit rate 0.9% among 130,000;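 active = inhibition above the mean plus 3 SD, with well images judged a real hit on visual review, cut at about 60% in these data, passing the limit was not always enough; inconclusive = inhibition over the cutoff but images rejected on review; inactive = inhibition not above the cutoff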
Lmaj promast – inhibitors of Leishmania major promastigote growth; Leishmania major promastigotes, resazurin fluorescence viability; AID 1063; inhibition, % at 10 µM; hit rate 9% among 200,000; in the data active = inhibition above about 50%;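 note: promastigotes grown with compound for 44 hours at 28 °C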
Autophagy HCS – alters autophagy in cells | MEF GFP-LC3 puncta imaging; test concentration mostly 10 µM | calls only at 10 µM (by protocol) | hit rate 0.98% among 190,000 | AID 463193;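 active = percentage of spot-positive cells more than 3 SD above its plate mean, without a fluorescence outlier flag or 80% toxicity; inconclusive = no clear call, values can overlap the other calls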;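 note: spot-positive cell cutoff set from DMSO-treated cells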
Insulin prom up – MIN6 insulin promoter up-regulation | MIN6 insulin promoter-GFP reporter, high-content imaging; active compounds read high | z-score at 5 µM | hit rate 0.3% among 190,000;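 active = z-score above 3 at 5 µM with at least 500 cells counted in the well; inconclusive = wells under 500 cells, flagged as cytotoxic or low count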
WT yeast gro inh – growth inhibition of WT yeast, mitochondrial fusion screen; mitochondrial fusion phenotypic screen, WT strain; inhibition, % at 10 µM; hit rate 2.1% among 190,000; AID 1362; in the data active = inhibition above about 58%; tested in S. cerevisiae
L major 1uM – L. major promastigote growth inhibition, 1 uM repeat; shares compounds with Lmaj promast; resazurin fluorescence, 48 h; inhibition, % at 1 µM; hit rate 13% among 1,100;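 active = inhibition above about 50% in both repeat tests, limit read from the data; inconclusive = one repeat under the set limit, the other over it; inactive = both repeats under the set limit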
Active calls of the source: *; i = inactive; ? = inconclusive; / = no result shown; + = active, no number.

SMILES	INS promoter inh	Lmaj promast	Autophagy HCS	Insulin prom up	WT yeast gro inh	L major 1uM
CC1CC(O)C(C)CN1 (centres undefined)	/	/	/	0.62	/	/
Cc1c(C(=O)O)oc2c1/C(=N\O)CCC2	-3.7	53.6*	i	0.04	-19.6	-16.4
CC1CC2(C)Oc3ccccc3CC2C(C)C1CNCCCN(C)C (centres undefined)	/	100.5*	i	?	9.1	23.3
Cc1ccccc1NS(=O)(=O)c1cc(C(=O)NCc2ccco2)ccc1C	20.0	59.4*	i	-0.15	-15.9	-10.9
Cc1c(NC(=O)CS(=O)(=O)c2ccccc2)c(=O)n(-c2ccccc2)n1C	/	-1.9	i	0.08	1.8	/
COc1ccc(NC2=Nc3cccc4cccc2c34)cc1	41.4	74.2*	i	-0.47	12.7	26.5
CC(=O)c1ccc(NC(=O)C(C)OC(=O)c2ccc(NS(=O)(=O)c3ccc(F)c(F)c3)cc2)cc1 (centres undefined)	15.4	-6.5	i	0.17	-13.3	/
C/C(CCN1CCCCc2nc(C)c(C)cc21)=N\O[C@@H](C)CN1CCCCc2nc(C)c(C)cc21	-20.0	68.0*	i	-0.5	20.5	14.7
CCn1cc(C(=O)NCCCN2CCCC2)c(=O)c2cc(S(=O)(=O)N3CCc4ccccc4C3)ccc21	28.6	45.6	i	-0.13	0.0	/
Cn1cc(CN2CCC(CO)CC2)c(-c2ccc(Oc3ccccc3)cc2)n1	/	96.5*	i	0.03	-2.9	75.4*
O=C(c1ccc(Br)o1)N1CCN(Cc2ccc3c(c2)OCO3)CC1	46.7	8.9	i	-0.91	11.9	/
Cc1ccc2c(c1)c(=O)c1c3n2CCN(C(=O)CCl)C3CC1 (centres undefined)	/	100.4*	i	0.76	5.3	57.4*
Cc1[nH]c2ccc(Br)cc2c(=O)c1CN1CCCCC1	36.4	8.0	i	-0.46	-2.3	/
Cc1ccccc1-c1cc2c(nn1)-c1ccccc1C2=O	46.4	93.4*	i	0.95	54.5	-13.3
O=C(c1ccccc1C(=O)N1CCN(c2ccc(F)cc2)CC1)N1CCN(c2ccc(F)cc2)CC1	20.0	-1.4	i	-0.58	6.7	/
CC(C)N1CCN(Cc2ccoc2)CC1CCO (centres undefined)	/	-5.4	i	/	6.0	/
Cc1ccc(S(=O)(=O)Oc2ccc(/C=C(/NC(=O)c3ccccc3)C(=O)NC(C)C(=O)O)cc2)cc1 (centres undefined)	/	-2.5	i	0.94	10.4	/
COc1ccc(-c2cc(-c3ccccc3O)[nH]n2)cc1OC	/	39.9	i	0.37	36.2	/
CCCCC1(CC(=O)OC)C(=O)N(c2ccccc2)N(c2ccccc2)C1=O	-23.5	9.3	i	0.56	-5.1	/
Cc1ccccc1NC(=O)C(NC1CCCCC1)C(C)C (centres undefined)	/	4.8	i	-0.47	-6.9	/
O=c1c2ccccc2c(C=NCc2ccccn2)c(O)n1-c1ccccc1	-4.6	-0.3	i	-0.01	-2.2	/
COc1ccc(NC(=O)c2cccc(N3C(=O)NC4CC3(C)Oc3ccccc34)c2)cc1 (centres undefined)	-29.0	99.9*	i	-1.2	0.0	0.5
C=CC[n+]1c(-c2ccc(OC)c(OC)c2)csc1NNC(=O)Nc1ccccc1	28.6	100.0*	i	-2.32	1.8	46.7
CCc1cc2c(nc1CC)CCN(CC/C(C)=N/O[C@@H](C)c1cc(-c3c(C)cc(C)cc3C)no1)C2	-171.4	91.8*	i	-1.12	36.2	-15.0
O=C1C(Cl)=C(N2CCCCC2)C(=O)C(Cl)=C1c1cnc(N2CCCCC2)s1	i	58.5*	i	/	7.7	1.6
SMILES	INS promoter inh	Lmaj promast	Autophagy HCS	Insulin prom up	WT yeast gro inh	L major 1uM
Cc1cc(C)n(-c2nc3ccccc3c(=O)n2OCC(=O)OCc2ccccc2)n1	39.4	92.0*	+	-1.06	-6.7	11.3
c1cncc(C2Nc3ccccc3-c3nc4ccccc4n32)c1 (centres undefined)	32.3	85.8*	i	-1.41	18.4	?
CCn1c(O)c(N=NC(=O)CNc2cccc(C)c2)c2ccccc21	-51.5	-3.2	i	-0.25	1.6	/
N=c1n(CCN2CCOCC2)c2ccccc2n1CC(O)COc1ccccc1 (centres undefined)	/	13.8	i	-2.28	2.5	/
CCc1c(C)sc(NC(=O)c2ccco2)c1C(=O)N1CCCCC1	-13.2	52.7*	i	-0.79	13.6	-4.6
Cc1ccc(-n2cccc2C(=S)N=P(N(C)C)(N(C)C)N(C)C)cc1	/	56.7*	i	-2.59	65.3*	-5.9
COc1ccc(CC(=O)NC(C)c2nnc(SCC(=O)c3ccc(Br)cc3)n2C)cc1 (centres undefined)	-235.7	74.8*	i	0.36	-5.2	-3.9
Cc1ccc(-c2cn(-c3ccccc3)c3[n+]2CCCS3)cc1	15.5	100.3*	i	?	14.4	46.4
Cc1ccc(C2(O)CN(c3ccccc3)C3=[N+]2CCS3)cc1 (centres undefined)	/	-3.2	i	-0.23	-9.3	/
Cc1ccc(NC(=O)O/N=C2\CCCCC2c2ccc([N+](=O)[O-])cc2[N+](=O)[O-])cc1 (centres undefined)	52.0	99.2*	i	/	3.8	15.3
COc1cccc(CNC(=O)Cn2ncc3c(=O)oc4ccccc4c32)c1	/	/	/	-0.97	/	/
COc1ccc(CCNC(=O)c2cc(-c3ccccn3)nc3c(Cl)cccc23)cc1OC	-5.0	9.6	i	-0.15	9.3	/
CC(C)(C)c1cc(C(C)(C)C)cc(S(=O)(=O)CCc2ccccn2)c1	-466.7	60.0*	i	/	16.4	-0.4
Cc1ccn2cc(C34CC5CC(CC(C5)C3)C4)nc2c1	/	60.4*	i	-0.6	22.3	20.8
CCN(CC)CC(=O)NN=C(c1ccccc1)c1ccccc1	-14.8	18.8	i	-0.53	-5.6	/
CCOC(=O)c1cc(-c2ccc(N)cc2)sc1N	5.4	60.0*	i	0.15	18.9	-4.7
CCn1ncc([N+](=O)[O-])c1C(=O)n1nc(C)cc1C	-12.1	-2.5	i	0.21	-4.0	/
Cc1[nH]c2c(Cl)cccc2c(=O)c1CN1CCCC1	/	100.0*	i	-0.43	-5.4	92.8*
CC(C)N1CCNCC1	20.0	-7.1	i	0.17	14.3	/
COc1ccccc1OCC(=O)Nc1ccc(S(=O)(=O)Nc2nc(C)cc(C)n2)cc1	25.0	-3.6	i	-0.33	-8.9	/
Cc1cccc2sc(N(CCCN(C)C)C(=O)c3cc4ccccc4oc3=O)nc12	/	9.8	i	0.82	1.5	/
C/C(CC(C)(C)c1ccccc1)=N\NS(=O)(=O)c1ccccc1	/	-6.7	i	0.59	-13.1	/
COc1ccccc1C(=O)NCC(=O)N/N=C/c1cc(Br)ccc1OCc1ccccc1	25.0	18.4	i	1.06	9.5	/
CN(c1ccc(O)cc1)c1nc(-c2ccccc2)cs1	13.5	88.7*	i	0.84	64.3	-5.5
Cc1ccc(S(=O)(=O)N[C@H](C(=O)OCn2nnc3ccccc3c2=O)C(C)C)cc1	-20.0	67.4*	i	0.6	0.2	-8.3
O=C(COc1ccccc1[N+](=O)[O-])N1CCC(Cc2ccccc2)CC1	0.0	7.6	i	-0.3	14.2	/
